# High-throughput results (PubChem BioAssay)
# Compounds with a hit are over-represented: about 3% of the library has one in this group of screens.
# EWS-Fli inh = blocks EWS/Fli oncoprotein-driven transcription. actives 0.67% (n = 350,000). A673 NR0B1-luciferase reporter, viability-normalised. inhibition, % at 12.6 µM;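 active = mean inhibition of at least 50% after viability correction, with every replicate also passing that limit; inconclusive = mean reaches 50% but only one of two replicates passes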;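 note: firefly luciferase signal divided by Alamar Blue viability fluorescence both relative to DMSO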
# PAX8 inh HTS = lowers PAX8-driven luciferase in RMG-I cells; RMG-I TPO-luciferase reporter, SteadyGlo, 24 h; inhibition, % at 12.6 µM; actives 1.2% (n = 360,000);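 active = mean replicate inhibition at least 60% with every replicate also reaching 60%; inconclusive = only one of the two criteria is met; inactive = mean below 60% and not all replicates reaching 60%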;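 note: luciferase light reporting Pax8 driven TPO promoter activity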
# MITF TRPM1 inh = inhibitors of MITF-driven TRPM1 promoter in melanoma cells | actives 0.83% (n = 330,000) | inhibition, % at 12.5 µM | SK-MEL-5 TRPM1 promoter luciferase, 24 h;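 active = mean inhibition across replicates of 60% or more, whatever share of single replicates reaches that level; inconclusive = some that reach 60%, reason not given; inactive = mean inhibition across replicates below 60%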
# Peg3 promoter = inhibitors of Peg3 promoter; inhibition, % at 20 µM; HeLa PEG-Prom luciferase reporter, luminescence, overnight; actives 1.7% (n = 360,000);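 active = inhibition of at least 50% at 20 µM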
# ABHD5-PLIN5 inh = blocks binding of human ABHD5 to perilipin-5. Q00G26+Q8WTS1. Split G. princeps luciferase complementation, luminescence, 4 h. inhibition, % at 4 µM. actives 0.78% (n = 360,000). AID 602281;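 active = inhibition above the mean inhibition across every tested compound plus 3 SD, cut at about 22% in these data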
# Target sequence (Q00G26 whole entry, looked up): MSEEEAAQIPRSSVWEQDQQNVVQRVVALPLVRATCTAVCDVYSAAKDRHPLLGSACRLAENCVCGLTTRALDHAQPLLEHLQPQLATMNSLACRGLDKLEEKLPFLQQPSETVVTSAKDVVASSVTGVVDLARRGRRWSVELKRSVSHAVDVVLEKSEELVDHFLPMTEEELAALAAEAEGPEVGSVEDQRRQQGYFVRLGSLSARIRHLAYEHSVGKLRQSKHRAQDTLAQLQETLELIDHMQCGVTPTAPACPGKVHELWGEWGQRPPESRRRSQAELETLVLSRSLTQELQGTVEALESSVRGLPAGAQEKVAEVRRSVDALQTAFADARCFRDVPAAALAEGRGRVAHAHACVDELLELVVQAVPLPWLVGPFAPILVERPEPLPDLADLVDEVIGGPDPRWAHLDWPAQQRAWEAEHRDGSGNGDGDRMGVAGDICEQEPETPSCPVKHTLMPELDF
# Target sequence (Q8WTS1 whole entry, looked up): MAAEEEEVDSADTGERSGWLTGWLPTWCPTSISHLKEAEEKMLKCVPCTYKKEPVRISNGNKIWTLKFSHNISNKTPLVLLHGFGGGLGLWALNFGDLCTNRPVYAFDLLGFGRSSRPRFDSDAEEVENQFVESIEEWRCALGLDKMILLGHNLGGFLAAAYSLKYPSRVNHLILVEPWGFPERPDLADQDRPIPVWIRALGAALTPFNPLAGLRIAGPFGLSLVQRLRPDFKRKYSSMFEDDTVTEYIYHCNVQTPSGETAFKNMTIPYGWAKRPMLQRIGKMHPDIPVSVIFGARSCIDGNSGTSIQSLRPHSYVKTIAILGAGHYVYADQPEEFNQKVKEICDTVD
# Shn3 3UTR inh = Schnurri-3 reporter inhibition in Clone20 osteoblasts; Clone20 osteoblast Shn3 3'UTR firefly luciferase, 24 h; inhibition, % at 12.5 µM; actives 0.52% (n = 360,000); AID 588674;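 active = mean inhibition of at least 75% with every replicate also reaching 75%; inconclusive = mean inhibition at least 75% but some replicate below; inactive = mean inhibition below 75%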
# A number is an active result; – = inactive; ? = inconclusive; · = no result shown.
SMILES,EWS-Fli inh,PAX8 inh HTS,MITF TRPM1 inh,Peg3 promoter,ABHD5-PLIN5 inh,Shn3 3UTR inh
COc1ccc(NC(=O)N2CC(=O)N3[C@@H](CO)[C@H](c4ccc(/C=C/c5ccccc5)cc4)[C@@H]3C2)cc1,–,–,·,·,·,·
Cc1cccc(C(=O)n2c(=S)nc3cc(C)ccn32)c1,–,–,–,–,–,–
COc1cccc(S(=O)(=O)Nc2ccc3c(c2)C(=O)N(C)[C@H]2CC[C@H](CC(=O)NCC4CCCCC4)O[C@H]2CO3)c1,–,–,·,·,·,·
Cc1ccc(NC(=O)c2ncn(CCCN3CCN(Cc4cccc5ccccc45)CC3)n2)cc1C,–,–,–,97,–,–
O=C(C[C@H]1CC[C@@H]2NC[C@H](O)COC[C@H]2O1)NCCc1ccccc1,–,–,·,·,·,·
CC(=O)c1sc(NC(=O)CCS(=O)(=O)c2ccccc2)nc1C,·,–,–,–,–,–
CO[C@H]1CN(C)C(=O)c2cc(NS(=O)(=O)c3ccc(-c4ccccc4)cc3)ccc2OC[C@@H](C)NC[C@@H]1C,–,·,·,·,·,·
C=CCN1c2ccccc2[C@]23C[C@@H](C(=O)OC)N(C(=O)c4cccs4)C2=NC(C(=O)OC)=C(C(=O)OC)[C@H]13,–,–,–,75,–,–
Cc1ccc(C(=O)C=CC=Cc2ccccc2)cc1,–,–,·,–,–,–
Cc1noc(C)c1S(=O)(=O)Nc1ccc2c(c1)C(=O)N([C@H](C)CO)C[C@H](C)[C@H](CN(C)C(=O)CCCN(C)C)OCCCC[C@@H](C)O2,–,–,·,·,·,·
CO[C@@H]1CN(C)C(=O)c2cc(NC(=O)c3ccccc3)ccc2OC[C@@H](C)N(C(=O)C2CC2)C[C@@H]1C,–,·,·,·,·,·
O=C1NC(=S)S/C1=C\C=C\c1ccc([N+](=O)[O-])o1,70,–,90,104,–,–
C[C@@H]1CN([C@H](C)CO)C(=O)c2cc(NC(=O)CCC(F)(F)F)ccc2O[C@H]1CN(C)S(=O)(=O)c1ccccc1,–,–,·,·,·,·
Cc1noc(C)c1S(=O)(=O)Nc1ccc2c(c1)C(=O)N([C@@H](C)CO)C[C@@H](C)[C@@H](CN(C)Cc1ccc(Cl)c(Cl)c1)OCCCC[C@@H](C)O2,–,65,·,·,·,·
CCS(=O)(=O)N1CCN(c2ccc(C(=O)NC34CC5CC(CC(C5)C3)C4)cc2[N+](=O)[O-])CC1,·,–,–,–,–,–
Cc1cccn2c(=O)c3cc(C(=O)NC4CCCC4)c(=N)n(CCc4ccccc4)c3nc12,–,–,–,69,–,–
FC(F)(Cl)c1nnc2ccc(Cl)nn12,–,74,–,–,–,–
C[C@H](CO)N1C[C@H](C)[C@H](CN(C)Cc2ccc(C(=O)Nc3ccccc3N)cc2)OCCCC[C@H](C)Oc2ccc(N(C)C)cc2C1=O,–,–,·,·,·,·
Cc1cc(C)c2c(=O)n(CC(=O)Nc3cccc(Cl)c3C)sc2n1,–,–,–,–,48,–
O=C(C[n+]1ccc(/C=C/c2ccccc2)cc1)c1ccc2c(c1)OCCO2,–,–,–,–,23,·
Cc1cccc(-c2ccc(C3[C@@H]4CN(Cc5ccccc5F)C[C@H]3N4)cc2)c1 (stereo not given in full),–,–,·,·,·,·
COc1ccccc1NC(=S)N=Nc1c(O)[nH]c2ccc(Br)cc12,–,–,–,92.5,–,–
C[C@@H]1CN([C@H](C)CO)C(=O)c2cc(NC(=O)Nc3ccc(F)cc3)ccc2O[C@@H](C)CCCCO[C@H]1CN(C)C(=O)NC1CCCCC1,–,84,·,·,·,·
COc1ccc(CC(N)c2csc(NC(=O)NCCc3ccc(OC)c(OC)c3)n2)cc1 (stereo not given),–,–,·,–,–,–
Cc1ccc(-c2cn(-c3ccc(OC(F)F)cc3)c3[n+]2CCCCC3)cc1,–,–,–,–,–,88
SMILES,EWS-Fli inh,PAX8 inh HTS,MITF TRPM1 inh,Peg3 promoter,ABHD5-PLIN5 inh,Shn3 3UTR inh
N#C[C@H]1[C@@H](c2ccc(-c3cccc(F)c3)cc2)[C@@H](CO)N1C(=O)NC1CCCCC1,·,68,·,·,·,·
O=C(C[C@H]1C[C@H]2c3cc(NC(=O)CC4CC4)ccc3O[C@H]2[C@@H](CO)O1)NCCN1CCCCC1,–,–,·,·,·,·
C[C@@H]1CN([C@@H](C)CO)C(=O)c2cc(NC(=O)CCCCCC(=O)Nc3ccccc3N)ccc2O[C@H]1CN(C)S(=O)(=O)c1ccc(Cl)cc1,–,·,·,·,·,·
Cc1ccccc1S(=O)(=O)N1C[C@H](O)COC[C@@H]2O[C@@H](CC(=O)N3CCCCC3)CC[C@H]21,–,–,·,·,·,·
O=C(N[C@@H]1CC[C@@H](CCn2cc(-c3ccc(F)cc3)nn2)O[C@@H]1CO)c1cnccn1,–,–,·,·,·,·
COc1ccc2c(c1)C(C)=CC(C)(C)N2S(=O)(=O)c1ccc(NC(C)=O)cc1,–,63.7,–,–,–,–
COc1ccc(Cl)cc1NC(=O)CN1CCC(n2nnc3cc(C)ccc32)CC1,·,–,–,86,–,–
O=C(COC(=O)CCN1C(=O)/C(=C\C=C\c2ccccc2)SC1=S)Nc1ccc(Br)cc1,–,–,64,–,–,–
O=C(NCCc1ccccc1)c1coc(=O)c(Br)c1,–,65,–,107,–,–
CC(C)C[C@H]1CN=C(Nc2ccccc2)N1CC1CCC(C(C)(C)C)CC1 (stereo not given in full),·,·,?,103.2,–,–
NC(=O)c1ccsc1NC(=O)COC(=O)/C=C/c1ccc([N+](=O)[O-])cc1,–,–,–,–,–,–
C[C@@H]1CN([C@@H](C)CO)C(=O)c2cc(C#CCc3ccccc3)cnc2O[C@H]1CN(C)CC1CCCC1,–,·,·,·,·,·
CO[C@@]12[C@@H]3N[C@@H]3CN1C1=C(C(=O)C(N)=C(C)C1=O)[C@@H]2COC(N)=O,–,–,–,60,–,–
COc1ccc(NC(=O)Nc2ccc3c(c2)C(=O)N([C@@H](C)CO)C[C@@H](C)[C@H](CN(C)C(=O)Nc2cccc4ccccc24)OCCCC[C@H](C)O3)cc1,–,–,·,·,·,·
COc1cc(C2C(C#N)=C(N)Oc3c2ccc2ccccc32)ccc1OCC(=O)Nc1ccc(C)cc1 (stereo not given),–,–,–,–,–,–
Clc1ccc2c(c1)-c1ccccc1C1=NCCN12,–,–,·,110,–,–
COc1cccc(OCCn2cc(C(C)=O)c3ccccc32)c1,–,–,–,–,–,87
C[C@H]1CN([C@@H](C)CO)C(=O)c2cccc(NC(=O)C3CCOCC3)c2O[C@@H]1CN(C)Cc1ccccc1,–,–,·,·,·,·
Cc1ccccc1N1C(=O)c2cccc([N+](=O)[O-])c2C1=O,–,–,–,–,–,–
O=C(Nc1cccc(Cl)c1)c1cc(N=Nc2ccc([N+](=O)[O-])cc2Cl)ccc1O,–,–,–,79,–,–
Cc1cccc(NC(=O)CC23CC4CC(C2)CC(n2nnc(C)n2)(C4)C3)c1,–,110.7,–,–,–,–
Cc1ccccc1Oc1nc2ccccn2c(=O)c1/C=C(\C#N)C(=O)Nc1c(C)n(C)n(-c2ccccc2)c1=O,·,–,–,–,–,–
